Results with a measured potency or affinity are listed apart. Records with an inconclusive call do not appear. The source made the active and inactive calls. The rule behind the calls is not given here.
Assay: anti-trypanosomal activity in host cells – cell-based, plate reader, dry powder, set 3, dose response (AID 493197)
Settings: intracellular Trypanosoma cruzi in host cells; series mostly up to 19.5 µM

SMILES	outcome
CCCNC(=O)C1(C)CCCN(C(=O)Cc2ccc(OC)c(OC)c2)C1 (configuration not stated)	inactive
COc1ccc(CCNC(=O)C2CCCCC2)cc1OC	inactive
CCNC(=O)C1CCCN(C(=O)c2cc(OC)c(OC)c(OC)c2)CC1 (configuration not stated)	inactive
CCNC(=O)C1(C)CCN(C(=O)c2ccc(OC)c(OC)c2)C1 (configuration not stated)	inactive
CCNC(=O)C1(C)CCCN(C(=O)Cc2ccc(OC)c(OC)c2)C1 (configuration not stated)	inactive
COCCNC(=O)C1(C)CCCN(C(=O)c2cc(OC)c(OC)c(OC)c2)C1 (configuration not stated)	inactive
CCCNC(=O)C1(C)CCN(C(=O)Cc2ccc(OC)c(OC)c2)C1 (configuration not stated)	inactive
COc1ccc(CCN2CC(C(=O)NCc3ccc(F)cc3)CC2=O)cc1OC (configuration not stated)	inactive
COc1cc2c(cc1OC)C(C)N(CCC(N)=O)CC2 (configuration not stated)	inactive
CCCNC(=O)C1(C)CCCN(C(=O)c2ccc(OC(F)F)cc2)C1 (configuration not stated)	inactive
COCCNC(=O)C1(C)CCCN(C(=O)c2ccc(OC)c(OC)c2)C1 (configuration not stated)	inactive
COc1ccc(CN2CCC(C(=O)NC3CCCC3)CC2)cc1OC	inactive

Source: PubChem BioAssay AID493197 (Broad Institute, 2011)
